Inconclusive results are not listed. A number with no mark means an inactive call. Calls of active or inactive are those of the source. Calls come from the whole dose curve; as a rule, active = well fitted curve in the direction sought with a large enough effect in the signal ratio, with a control signal flat (not every such curve was filed as active); inconclusive = small, poorly fitted or top-dose-only effect, or effect the other way, or a change in a side signal; inactive = no such curve, though single readings can be large or run the other way; the % refers to the signal ratio.

Peroxisome proliferator-activated receptor gamma (Homo sapiens), sequence (P37231 whole entry, looked up): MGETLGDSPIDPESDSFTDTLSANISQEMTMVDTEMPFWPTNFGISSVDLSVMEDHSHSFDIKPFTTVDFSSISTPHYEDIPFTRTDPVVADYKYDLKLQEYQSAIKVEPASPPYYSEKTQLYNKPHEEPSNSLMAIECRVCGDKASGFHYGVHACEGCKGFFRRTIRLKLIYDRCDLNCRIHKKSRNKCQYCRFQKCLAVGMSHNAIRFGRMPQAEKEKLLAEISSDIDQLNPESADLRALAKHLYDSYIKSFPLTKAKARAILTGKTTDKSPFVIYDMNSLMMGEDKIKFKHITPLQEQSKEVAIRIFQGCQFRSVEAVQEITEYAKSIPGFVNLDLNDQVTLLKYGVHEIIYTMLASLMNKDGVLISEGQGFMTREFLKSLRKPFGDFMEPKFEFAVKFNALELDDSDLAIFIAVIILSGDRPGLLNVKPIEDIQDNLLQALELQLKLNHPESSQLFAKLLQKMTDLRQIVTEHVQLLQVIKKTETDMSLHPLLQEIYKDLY

This test has as its target Peroxisome proliferator-activated receptor gamma (Homo sapiens) (UniProt P37231). Description: qHTS assay for small molecule agonists of peroxisome proliferator-activated receptor gamma signaling (AID 588536). Conditions: HEK293 PPARg-UAS-bla, beta-lactamase ratio, 16 h, percent of rosiglitazone response, DMSO as zero; series mostly up to 76.7 µM; activation: at the top concentration. The text has this:
NIH Chemical Genomics Center [NCGC] U.S. Environmental Protection Agency [EPA] National Institutes of Environmental Health Sciences [NIEHS] National Toxicology Program [NTP] NCGC Assay Overview The Peroxisome proliferator-activated receptors (PPARs) are lipid-activated transcription factors of the nuclear receptor superfamily with three distinct subtypes namely PPAR alpha, PPAR delta (also called PPAR beta) and PPAR gamma. All these subtypes heterodimerizes with Retinoid X receptor (RXR) and these heterodimers regulate transcription of various genes. PPAR-gamma (glitazone receptor) agonists have been used in the treatment of type 2 diabetes and dyslipidaemia. It is involved in the regulation of glucose and lipid metabolism. PPAR-gamma activates certain genes like Paraoxonase 1 which is responsible for hydrolyzing organophosphates. PPAR-gamma agonists may also be therapeutically important in the treatment of coronary artery disease, obesity and cancer and atherosclerosis.
NCGC Assay Protocol Summary Using a beta-lactamase reporter-gene under control of Peroxisome Proliferator-Activated-gamma (PPAR-gamma) response element, a cell-based assay [GeneBLAzer PPAR-gamma-UAS-bla assay developed by Invitrogen] was used to measure PPAR-gamma ligands signaling. GeneBLAzer PPAR-gamma-UAS-bla-HEK293 cells were used with assay medium containing 1% charcoal/dextran treated FBS. The assay was performed in clear bottom black Greiner 1536-well plates. Rosiglitazone was used in the screen as the positive control. Library compounds were measured for their ability to stimulate the reporter gene activity. Compounds were screened in a titration series in 1536-well format. The fluorescence intensity (405 nm excitation, 460/530 nm emission) was measured using an EnVision plate reader. Data was normalized relative to Rosiglitazone control (2 uM, 100%), and DMSO only wells (basal, 0%). Concentration-response titration points for each compound were fitted to the Hill equation yielding concentrations of half-maximal stimulation (EC50) and maximal response (efficacy) values. qHTS protocol for PPAR-gamma beta-lactamase assay in agonist mode [Step] [Parameter] [Value] [Description] 1. Reagent; 6 uL; 3000 cells/well 2. Incubation; 37 C for 6 - 6.5 hrs 3. Compounds; 23 nL; 0.59 nM to 92 uM 4. Controls (Rosiglitazone); 23 nL, - One column with dose response, start 19 uM, 1:3 dilutions in duplicates - Final concentrations of 2 uM and 0.5 uM in two columns 5. Incubation; 37 C for 16 hrs 6. Detection reagent; 1 uL of CCF4-dye 7. Incubation; RT for 2 hrs 8. Detection; Fluorescence; Envision plate reader
For orientation: qHTS replaces the single test concentration by a dilution series.
As to `CCOP(=O)(OCC)OCC`, the result was inactive.
`CC(=O)CCC(C)=O`: the “activation” value was -0.583%.
In the case of `Nc1ccc(Cc2ccc(N)c(Cl)c2)cc1Cl`, the “activation” value is -11%.
Consider `Nc1c(Cl)cc([N+](=O)[O-])cc1Cl`, for which the result was inactive.
Turning to `ClP(Cl)(Cl)(Cl)Cl`, the “activation” value is -1.93%.
On the same count and under the same terms, then `OCCCCO`, with 1.64%.
On to `CC(C)(C)OOC(=O)c1ccccc1`, for which the result was inactive.
As for `ClCC(Br)CBr` (stereo not given), the “activation” value is 0.156%.
The same measure, in the same setting: then `c1ccoc1`, with -2.47%.
Consider `CC(C)OS(C)(=O)=O`, for which the “activation” value was -4.61%.
For the compound `CCSC(=O)N1CCCCCC1`, the outcome was inactive.
Take `CN(C)c1ccc(N=Nc2ccccc2)cc1`: the “activation” value was -0.492%.
As for `[N-]=[N+]=[N-]`, the “activation” value is 0.757%.
Same read-out and setting: then `CCOS(C)(=O)=O`, with 4.76%; and `Oc1ccc(Cl)c(Cl)c1Cl`, with -8.29%.
As to `CNC(=O)O/N=C/C(C)(C)S(C)=O` (stereo not given), the outcome was inactive.
`ClC(Br)Br`: the “activation” value was 3.95%.
As to `Oc1cccc(Cl)c1Cl`, the “activation” value was 3.32%.
As for `BrCC(Br)C1CCC(Br)C(Br)C1` (stereo not given), the “activation” value is -3.2%.
On the same count and under the same terms, then `S=c1[nH]c2ccccc2[nH]1`, with 1.94%.
Regarding `Cc1cccc(C)c1N`, the “activation” value was 2.95%.
For `CCCN(CCC)c1c([N+](=O)[O-])cc(C(F)(F)F)cc1[N+](=O)[O-]`, the outcome was inactive.
`Nc1ccc([N+](=O)[O-])cc1N`: the outcome was inactive.
Turning to `C=CCOCC1CO1` (stereo not given), the “activation” value was -3.09%.
In the case of `O=C(O)C(Br)Br`, the “activation” value was -2.01%.
Turning to `Oc1ccc(Cl)c(Cl)c1`, the “activation” value is -0.261%.
With `O=C(O)CBr`, the “activation” value is 2.97%.
Turning to `CCCCCC[N+](=O)[O-]`, the “activation” value was 2.29%.
As for `Nc1ccc(Oc2ccc(N)cc2)cc1`, the result was inactive.
On to `O=P(OCCCl)(OCCCl)OCCCl`, for which the “activation” value was 3.63%.
For the compound `O=NN1CCCCC1`, the “activation” value was -2.72%.
Take `Nc1cccc2ccccc12`: the “activation” value is -5.77%.
For the compound `COP(=S)(OC)SCn1nnc2ccccc2c1=O`, the outcome was inactive.
Consider `ClCCOCCCl`, for which the “activation” value is -0.25%.
`FC(Cl)(Cl)Cl`: the “activation” value is 0.806%.
Regarding `[O-][Cl+]O`, the “activation” value was -0.583%.
Still for that read-out and setting: then `O=[N+]([O-])c1ccccc1O`, with 2.13%; and `CCN(CC)N=O`, with 2.18%; and `O=C(O)C(Cl)Br` (stereo not given), with -1.58%.
On the same count and under the same terms, as for `ClCCOCOCCCl`, the figure is 0.732%.

Values taken from PubChem BioAssay (NCATS).
